Rows were chosen to be rich in hits. Some 0.63% of all compounds tested hit in one or more screens of this group.
gsp ag – activates gsp, the McCune-Albright syndrome mutation. gsp mutant cells, cAMP HTRF, 30 min. Potency, µM (titrated, usually from 76.9 µM), for inactives: at the top dose activation (cAMP increase), most hits filed as activators. hit rate 0.13% among 340,000; active means well fitted activation curve with a large enough effect; inconclusive means small, poorly fitted or top-dose-only effect, or another doubt; inactive means no such curve, though single readings can be large or run the other way; cell line not stated here;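 further: phosphodiesterase inhibitor Ro 20-1724 added with compounds to block cAMP breakdown; potency means the concentration at half of the fitted maximal effect; nearly all actives have a fitted effect of over 60% in size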
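Cells in DMEM/10% FBS with G418 were pretreated with compounds in DMSO plus […] (300 uM stock) for 30 min at 37C. cAMP was measured by HTRF (cAMP-d2 plus anti-cAMP antibody-K) after 30 min at room temperature.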
TSHR antagonist – human thyrotropin receptor antagonism; P16473; AID 504810; hit rate 0.2% among 330,000; activity change, negative = inhibition, % at 11.5 µM; TSHR-expressing cells, TSH-stimulated cAMP HTRF, 2 h; stronger effect = lower value;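 active means activity change below a set negative limit, meaning inhibition stronger than a set level, cut at about -70% in these data; inconclusive means activity change between two set negative limits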; further: on the % scale 0 is the no-effect control and ±100 the full control effect
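Antagonism was scored as loss of TSH-driven cAMP in TSHR cells, stimulated with 4nM TSH (EC80) for 2 hours at 37 deg C and detected by homogeneous HTRF competition immunoassay.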
gsp antagonist – antagonists of gsp mutant (McCune-Albright syndrome) | gsp-mutant cells, cAMP HTRF, 30 min | Potency, µM (highest dose often 76.9 µM), for the others: at the highest dose activity change, negative = inhibition, usual class: inhibitors | hit rate 0.4% among 340,000 | AID 624288; calls by dose curve; cell line not stated here;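 further: intracellular cAMP measured with PDE inhibitor Ro 20-1724 present during compound exposure; potency means the concentration at half of the fitted maximal effect; on the % scale 0 is the no-effect control and ±100 the full control effect; nearly all actives have a fitted effect of over 65% in size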
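Measurement of cellular cAMP by homogeneous time-resolved fluorescence following a 30 min compound exposure at 37C. The PDE inhibitor […] was present throughout; the assay buffer was DPBS with 0.05% BSA and 0.005% Tween 20.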
ASM inhibitor – human S-ASM enzyme inhibition; P17405; placental ASM, HMU-PC fluorogenic substrate, 60 min; Potency, µM (doses to about 57.5 µM), for inactives: top-dose activity change, negative = inhibition, hits mostly inhibitors; hit rate 0.006% among 340,000; AID 504937; active means well fitted inhibition curve with a large enough effect; inconclusive means small, poorly fitted or top-dose-only effect; inactive means no such curve, though single readings can be large or run the other way; further: potency means the concentration at half of the fitted maximal effect
Target sequence (P17405 47-631 limits assumed): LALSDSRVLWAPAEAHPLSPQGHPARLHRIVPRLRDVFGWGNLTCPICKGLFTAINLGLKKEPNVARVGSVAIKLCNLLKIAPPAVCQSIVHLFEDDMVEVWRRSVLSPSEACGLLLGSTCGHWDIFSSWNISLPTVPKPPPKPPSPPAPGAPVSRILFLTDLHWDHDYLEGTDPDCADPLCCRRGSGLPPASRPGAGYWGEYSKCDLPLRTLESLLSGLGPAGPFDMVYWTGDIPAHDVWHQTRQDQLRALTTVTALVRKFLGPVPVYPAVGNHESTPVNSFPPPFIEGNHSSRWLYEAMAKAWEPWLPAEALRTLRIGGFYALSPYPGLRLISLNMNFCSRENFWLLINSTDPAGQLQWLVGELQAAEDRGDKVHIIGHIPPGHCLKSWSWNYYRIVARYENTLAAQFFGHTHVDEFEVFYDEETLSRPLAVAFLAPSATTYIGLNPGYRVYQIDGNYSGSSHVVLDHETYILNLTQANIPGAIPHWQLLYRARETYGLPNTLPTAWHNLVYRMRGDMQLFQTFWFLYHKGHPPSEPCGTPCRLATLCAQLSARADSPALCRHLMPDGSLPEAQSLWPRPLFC
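Fluorescence read-out (Ex 386 nm, Em 447 nm) after stopping the reaction at pH 10. Enzyme: ASM from human placenta; substrate HMU-PC0, 9 uM final; 60 min, 37 °C. Compound preincubation 10 min, ambient temperature.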
Numbers without * were called inactive; [ ] = dose if it differs, or a comment.

COCc1ccc(CN2CCC(n3nccc3NC(=O)CCCc3ccccc3)CC2)o1 was read as gsp ag 28%, TSHR antagonist -4, gsp antagonist -1% and ASM inhibitor 4%.
`CCOC(=O)CNC(=O)CSc1nc(-c2ccc(C)cc2)ns1` gave gsp ag -29%[15.4 µM], TSHR antagonist -5, gsp antagonist 11µM* and ASM inhibitor 0%.
For CC(Oc1ccc(Cl)cc1Cl)C(=O)Nc1ccc2oc(-c3ccncc3)nc2c1 (stereo unspecified) the results were gsp ag 2%, TSHR antagonist -13, gsp antagonist 32µM* and ASM inhibitor -4%.
For Cn1c(=O)c(C(=O)c2ccccc2)nc2ccccc21 the results were gsp ag 11%, TSHR antagonist 7, gsp antagonist -9%[15.4 µM] and ASM inhibitor -1%.
`CCn1c(=O)n(CC)c2cc(N3CCCC3)c(NC(=O)c3c(F)cccc3F)cc21` gave gsp ag 4%, TSHR antagonist -18, gsp antagonist 32µM* and ASM inhibitor -14%.
For Cc1ccc(C23CC4CC(CC(C(=O)N5CCN(C)CC5)(C4)C2)C3)cc1 the results were gsp ag 14%, TSHR antagonist -4, gsp antagonist 3% and ASM inhibitor 0%.
Screening CCOC(=O)N1CCN(c2ncnc3c2[nH]c2ccc(F)cc23)CC1 returned gsp ag -29%, TSHR antagonist -27, gsp antagonist inconclusive and ASM inhibitor 1%.
For CC(=O)c1ccc(OCC(=O)NC(=O)NC2CCCC2)cc1 the results were gsp ag -107%.
Screening O=C(c1ccc2c(=O)n(C3CCCC3)c(=S)[nH]c2c1)N1CCCCCC1 returned gsp ag -9%[15.4 µM], TSHR antagonist -42, gsp antagonist 32µM* and ASM inhibitor -4%.
Screening C=CCn1c(SCC(=O)NCC(=O)OCC)nnc1-c1cccc(OC)c1 returned gsp ag -24%, TSHR antagonist -1, gsp antagonist 0% and ASM inhibitor 1%.
For O=[N+]([O-])c1c(Nc2ccccc2O)cc(Cl)c2nonc12 the results were gsp ag -18%, TSHR antagonist -77*, gsp antagonist -21% and ASM inhibitor 0%.
For O=C(/C=C/c1ccccc1)c1cc(Br)ccc(=O)c1O the results were gsp ag -76%, TSHR antagonist -85*, gsp antagonist -12% and ASM inhibitor -1%.
Screening CCn1c(C)nc2cc(C(=O)OC(C(F)(F)C(F)F)C(F)(F)C(F)F)ccc21 returned gsp ag 11%, TSHR antagonist -7, gsp antagonist 22µM* and ASM inhibitor -8%.
For COc1ccc(N2CCN(c3ncnc4c3[nH]c3ccccc34)CC2)cc1 the results were gsp ag 14%, gsp antagonist 16µM* and ASM inhibitor -7%.
CCN1C(=O)N(C(C)=O)C2C1N(C(C)=O)C(=O)N2C(C)=O (stereo unspecified) was read as gsp ag inconclusive, TSHR antagonist -6, gsp antagonist 4% and ASM inhibitor -2%.
`c1ccc(-n2nnc(-c3cccnc3)n2)cc1` gave gsp ag -45%, TSHR antagonist -7, gsp antagonist 4% and ASM inhibitor -5%.
Screening Cc1cc(C)cc(C(=O)NC(=S)Nc2ccc(Cc3ccncc3)cc2)c1 returned gsp ag -3%, TSHR antagonist 21, gsp antagonist -1% and ASM inhibitor -5%.
Screening O=C(Nc1cccc(C(=O)NC2CC2)c1)c1ccc(Cl)c(S(=O)(=O)N2CCOCC2)c1 returned gsp ag 3%, TSHR antagonist -2, gsp antagonist -10% and ASM inhibitor 0%.
O=C(c1ccc(S(=O)(=O)Nc2cccc(C(F)(F)F)c2)cc1)N1CCC1 was read as gsp ag 10µM*, TSHR antagonist 23, gsp antagonist -6% and ASM inhibitor 0%.
Screening CCOC(=O)c1c(CSC(=N)N)n(-c2ccc(Br)cc2)c2cc(Br)c(OC(C)=O)cc12 returned gsp ag -8%, TSHR antagonist 3, gsp antagonist 11% and ASM inhibitor -13%.
For CN1CCCN(C(=O)c2cc(-c3cccc4ccccc34)nc3ccccc23)CC1 the results were gsp ag -5%[15.4 µM], TSHR antagonist -77*, gsp antagonist 0% and ASM inhibitor 8%.

Compound activity as filed in PubChem.
